Measured values published in PubChem BioAssay AID743279 (National Center for Advancing Translational Sciences (NCATS), 2014).
The campaign covered roughly 360,000 compounds. About 17,000 (4.7%) were called active. About 5% were inconclusive and are not listed. For the sample, actives were picked, then their nearest neighbours and some compounds at random. Unmarked numbers belong to inactive results. No stated cut-off is given here; in the data, active means activity change below about -50%; inconclusive means mostly about -30% to -49%; inactive means weaker than that.
On the % scale 0 is the no-effect control and ±100 the full control effect.

Test: qHTS for Inhibitors of Inflammasome Signaling: IL-1-beta AlphaLISA Primary Screen
Conditions: THP-1 LPS/ATP IL-1B secretion, 16 h; at 57.5 µM, stronger effect = lower value
Excerpt: Inflammasomes are a set of intracellular multi-protein complexes that enable autocatalytic activation of inflammatory caspases and drive the innate immune response to counter harmful agents. […] A qHTS assay, based on AlphaLISA technology, was developed to screen the Molecular Libraries Small Molecule Repository (MLSMR) to look for novel inflammasome inhibitors. The assay detects IL-1B using AlphaLISA anti-IL-1B acceptor and donor beads. A decreased emission signal, indicating reduced IL-1B secretion, is the desired outcome for this assay. NIH Chemical Genomics Center [NCGC] NIH Molecular Libraries Probe Centers Network [MLPCN] MLPCN Grant: MH095513 Assay Provider: Shyam Biswal Ph.D., Johns Hopkins University Immunity. 2012 Jul 27;37(1):85-95. PMID: 22819042 [2] Curr Pharm Des. 2012;18(16):2320-8. PMID: 22390695
Three microliters containing 3000 THP-1 cells were dispensed into the wells of solid, white, tissue culture treated Greiner 1,536-well plates. Library compounds and positive control, Glyburide, were pin-transferred (23 nL) by a Kalypsys pin-tool equipped with a 1,536-pin array, resulting in final compound concentration ranges of 2.5 nM to 57.5 uM. After 1 hr of cell culture incubation (37 °C, 5% CO2), 1 microL of 1 microg/mL lipopolysaccharide (250 ng/mL, final) and 5 mM ATP (1.25 mM, final) were added to stimulate the cells. After 16 hr of cell culture incubation with the compounds, 1.5 uL of anti-IL-1B acceptor beads (6 ug/mL, final) and biotinylated antibody (0.6 nM, final) were added to the plate, followed by a 1 hr incubation at ambient temperature. To detect the secreted IL-1B, 1.5 uL of AlphaLISA SA-Donor beads (24 ug/mL, final) were added, followed by 30 min of incubation in the dark at ambient temperature. The AlphaLISA signal was read by a PerkinElmer EnVision plate reader with an ultrasensitive luminescence detector and 1536 Plate HTS AlphaScreen aperture (excitation of 680nm and emission of 615nm).
`Cc1ccccc1C(=O)NCC(c1ccco1)N1CCc2ccccc21` (stereo unspecified) gave an activity change of -20.8%. Compound `COc1cccc2c1OCC(CN1CCN(C3CCCCC3)C(CCO)C1)=C2` (stereo unspecified) has an activity change of 18.2%. In the case of `CC1(C(=O)NS(=O)(=O)c2ccc(C#N)cc2)CCN1C(=O)CC1CCCC1` (stereo unspecified), the activity change is reported as 4.38%. In the case of `COc1ccccc1CSc1nc2ccccc2[nH]1`, the activity change is reported as -54.1% (active). With `COc1ccc(CCN(C(=O)COc2ccccc2)c2nc(-c3ccccc3)cs2)cc1OC` the activity change was -19.6%. Work on `S=C(Nc1ccccc1)Nc1ccc2ccccc2c1` yielded an activity change of -11.8%. Work on `CCNC(=O)C1(C)CCN(Cc2ccc(C(=O)OCC)o2)C1` (stereo unspecified) yielded an activity change of 0%. With `COc1ccccc1NC(=O)Nc1nc(CC(=O)Nc2ccccc2F)cs1` the activity change was -1.21%. With `CCc1ccc(OC2(C)CCN(CCOc3ccc(C)cc3)C2)cc1` (stereo unspecified) the activity change was -10%. In the case of `CC(C)c1cc(C(N)=O)c(NC(=O)c2cccc(COc3ccc(Br)cc3)c2)s1`, the activity change is reported as -75.7% (active). For `C=CCC1(CC=C)CCCN1C(=O)c1cc(COc2ccc(-n3cncn3)cc2)on1`, the activity change was -59.7% (active). For `COc1ccccc1CNC(=O)COC(=O)CNS(=O)(=O)c1ccc(NC(C)=O)cc1`, the activity change was 32.4%. For `O=C1CCC(C(=O)N2CCC(O)(c3ccccc3)CC2)CN1CCc1ccccc1` (stereo unspecified), the activity change was -11.9%. Work on `COc1cc(C(=O)N2CCN(S(=O)(=O)c3ccc(C(C)C)cc3)CC2)ccc1OCC(=O)N1CCOCC1` yielded an activity change of -21.1%. Work on `COC(=O)c1ccc2nc(-c3ccc(OC)c(OC)c3)c(Cc3ccccc3)n2c1` yielded an activity change of -9.54%. `O=C(NCc1ccco1)/C(=C\c1cccc([N+](=O)[O-])c1)NC(=O)c1ccco1` gave an activity change of 29.6%. With `COc1cccc(C=CC(=O)C=CC=Cc2ccccc2)c1` the activity change was -59.4% (active). `CSc1ncccc1C(=O)N1CCCC(Nc2ccc(F)c(F)c2)C1` (stereo unspecified) gave an activity change of 43.2%. Work on `O=S(=O)(NCCc1csc(-c2ccccc2)n1)c1cccnc1` yielded an activity change of 41.8%. In the case of `CCOC(=O)CSc1ccccn1`, the activity change is reported as 3.79%. `O=C(NCc1cccnc1)c1cccc(-c2cc3ccccc3oc2=O)c1` gave an activity change of -3.38%. For `CCOc1cc(C(=O)O)ccc1OCCOc1ccccc1`, the activity change was 4.78%. `Cc1ccc(C(=O)N2CCC(n3nccc3NC(=O)Nc3cccc(F)c3)CC2)cn1` gave an activity change of 8.12%. With `c1ccc2c(C[n+]3csc4ccccc43)cccc2c1` the activity change was -14.6%. With `N#C/C(=C\C1=C(N2CCOCC2)C(=C\c2ccccc2)/CC1)C(=O)Nc1ccccc1F` the activity change was 5.35%. In the case of `CCC(Oc1ccccc1)C(=O)OCC(=O)Nc1c(C)nn(-c2ccccc2)c1C` (stereo unspecified), the activity change is reported as 8.98%.
